# ChEMBL document CHEMBL3988442, “University of Dundee, Small-Polar-MMV Screening Library” (2021)
# The campaign covered roughly 48,000 compounds. About 13,000 (27%) showed an effect of 50% or more. This is one part of the list.
# System: Wolbachia pipientis
# Assay: Anti-Wolbachia Cell-Based Screen
# Type: functional
# Parameters: scale not given: in the data most compounds retested in dose-response had high values
# Details: 5 µM
row,SMILES,Percent Effect
1,Cc1cc(S(=O)(=O)Nc2cccc(I)c2)sc1C(=O)O,5.422%
2,CC(C)N(C)Cc1cnc2n1CCN(Cc1ccco1)C2.O=C(O)C(F)(F)F.O=C(O)C(F)(F)F,165.9%
3,CCN(CC)CCC(=O)NCc1cc2n(n1)CCN(C(=O)N(C)C)C2,-4.405%
4,Cc1cccc(CN2CC3(CCN(C(N)=O)CC3)OCC2=O)n1,101.1%
5,COCCNC(=O)CCc1c(C)nn(-c2nc(C)c(C)c(=O)[nH]2)c1C,-2.178%
6,Cc1[nH]nc2ncc(C(=O)N3CCN(C(C)(C)C)CC3)cc12,13.12%
7,Cc1ccc2[nH]c(CN(C)Cc3ccccc3C(=O)O)nc2c1,-3.287%
8,CN(C)CC1(O)CCCN(C(=O)c2cnc(-c3ccccn3)nc2)C1 (stereo unspecified),7.408%
9,CN1[C@@H](C(=O)NCC2CC2)C[C@H]2CN(Cc3ccsc3)C[C@H]21.O=C(O)C(F)(F)F.O=C(O)C(F)(F)F,106.3%
10,Cc1ccnc(C(NC(=O)c2ncoc2C)C2CC2)n1 (stereo unspecified),-4.451%
11,Cc1cnn(CC2CCCN2C(=O)c2ccccc2-n2cccn2)c1 (stereo unspecified),86.06%
12,Cc1nc2c(c(C)c1CC(=O)NC(C)c1ccccc1)c(=O)[nH]n2C (stereo unspecified),-24.46%
13,Cc1cc(C)c2cc(CNCc3ccc(C)o3)c3nn(C)c(=O)n3c2c1,122.6%
14,Cc1nc(O)cc(CN2C[C@H](NS(=O)(=O)N(C)C)[C@@H](C3CC3)C2)n1,-8.548%
15,Cc1ccc(N2CC[C@H]3O[C@@H](C(=O)N4CCCO4)CC[C@H]32)nn1.O=C(O)C(F)(F)F,88.3%
16,Cc1csc(C2CCCCN2C(=O)c2cc(C)n(C)n2)n1 (stereo unspecified),98.18%
17,CN(C)c1ccccc1C(=O)N1CCCC(c2ccc(C(=O)O)cc2)C1 (stereo unspecified),127.7%
18,N#Cc1ccc(S(=O)(=O)N2CC(CC(=O)O)c3ccccc32)cc1 (stereo unspecified),-12.53%

row,SMILES,Percent Effect
1,Cn1nccc1-c1nnn2c1COCC(CNC1CCOCC1)C2.O=C(O)C(F)(F)F.O=C(O)C(F)(F)F (stereo unspecified),88.78%
2,Cc1nn(C)cc1-c1ccnc(N2CCN(c3ccccc3)C(=O)C2)n1,-10.97%
3,CSc1ccccc1C(C(=O)O)N1CCN(Cc2ccccn2)CC1 (stereo unspecified),5.13%
4,CCCc1cc(=O)n(CC(N)=O)c(-n2nc(C)cc2C)n1,12.11%
5,CCCc1nnsc1C(=O)NCC1CCN(c2ncccn2)CC1,3.898%
6,Cc1c(NC(=O)NCC(C)N2CCOCC2)cccc1OC(F)F (stereo unspecified),-9.929%
7,O=C(OC1CCC1)c1ncccc1C(F)(F)F,-15.91%
8,O=C(Cc1ccc(-n2cccn2)cc1)N1CCCC(n2cccn2)C1 (stereo unspecified),7.23%
9,CCc1cc(CN(C)C(=O)C2CC(=O)N(c3cccc(O)c3)C2)on1 (stereo unspecified),-10.41%
10,CC(NCc1cnc(C2CCC2)s1)c1cccc(-n2cccn2)c1 (stereo unspecified),-14.57%
11,COc1ccc(CN2CCc3nnc(COCCN(C)C)n3CC2)cc1.O=C(O)C(F)(F)F.O=C(O)C(F)(F)F,131%
12,CCOc1ccc(Cl)c(C(=O)NC(C)C(N)=O)n1 (stereo unspecified),-12.05%
13,COCC(c1cccc(C(F)(F)F)c1)N(C)C(=O)c1ccncc1 (stereo unspecified),-9.987%
14,CCc1nnsc1C(=O)N(C)Cc1ccco1,13.36%
15,CC(SCCC(=O)NC(N)=O)c1c(F)cccc1F (stereo unspecified),-3.785%
16,CC(=O)c1ccc(Cl)c(Cl)c1OCC(=O)NC(C)C,-9.893%
17,COc1c(C2CCCN2Cc2nnc(C3CC3)n2C)c(C)nn1C (stereo unspecified),1.396%
18,Cc1nc2c(c(C)c1CC(=O)NCc1cccs1)c(=O)[nH]n2C,165.2%
